Source: PubChem (National Center for Advancing Translational Sciences (NCATS))
Compounds with a hit are over-represented: about 8% of the library has one in this group of screens.
MCF10A rereplic: inducers of DNA re-replication in MCF 10A breast cells; MCF 10A DNA re-replication, Hoechst nuclear intensity, 48 h; Potency, µM (doses to about 46.1 µM), hits mostly activators; 2.9% of 350,000 active; AID 624296; further: nearly all actives have a fitted effect of over 50% in size
KB-3-1 cytotox: KB-3-1 parental cell cytotoxicity. 1.4% of 400,000 active. KB-3-1 viability, CellTiter-Glo ATP luminescence, 72 h. Potency, µM (series often up to 46.1 µM), most hits filed as cytotoxic; further: nearly all actives have a fitted effect of over 60% in size
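Using CellTiter-Glo luminescence, growth of non-resistant KB-3-1 adenocarcinoma cells is assessed 72 h after pin-tool compound addition at 37 °C. Normalized responses across the concentration series yield fitted curves.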
KB-V1 MDR tox: kills drug-selected multidrug resistant KB-V1 cells; 3.4% of 400,000 active; AID 1347076; KB-V1 MDR cells viability, CellTiter-Glo, 72 h; Potency, µM (doses to about 46.1 µM), most hits filed as cytotoxic; further: nearly all actives have a fitted effect of over 60% in size
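KB-V1 cells (P-gp-expressing MDR subline of KB-3-1) in phenol-red-free DMEM with 10% FBS were exposed to library compounds over a concentration series for 72 h at 37 degrees C. Viability read by CellTiter-Glo luminescence; concentration-effect curves fitted after normalization.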
HT1080 IDH1KD tx: kills HT-1080 cells with IDH1 knockdown | HT-1080 IDH1 knockdown viability, ATP luminescence, 48 h | Potency, µM (series often up to 46.1 µM), usual class: cytotoxic | 2% of 360,000 active | AID 686971
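In this qHTS, HT-1080 cells depleted of IDH1 are exposed for 48 h at 37 °C to compound titrations. Toxicity is scored from CellTiter-Glo luminescence, with DMSO as full viability and medium alone as none.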
SW480 rereplic: inducers of DNA re-replication in SW480 colon cancer cells; SW480 DNA re-replication, Hoechst DNA content imaging, 48 h; 1.8% of 340,000 active; Potency, µM (top dose mostly 46.1 µM), usual class: activators; further: nearly all actives have a fitted effect of over 55% in size
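Hoechst fluorescence of nuclei (405 nm excitation, 500-530 nm emission) measured by plate-scanning imager after 48 hr compound exposure at 37 C; re-replication scored as increased number of nuclei with elevated intensity.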
HT1080NT lethal: kills 2HG-producing HT-1080-NT fibrosarcoma cells. HT-1080-NT fibrosarcoma viability, CellTiter-Glo ATP luminescence, 48 h. Potency, µM (doses to about 46.1 µM), hits mostly cytotoxic. 1.6% of 360,000 active;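 further: NT is the 2HG producing partner of a matched IDH1 knockdown line; nearly all actives have a fitted effect of over 55% in size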
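HT-1080-NT; 750 cells/well; 5% FBS RPMI; 48 h compound, 37 degrees C; CellTiter-Glo luminescence; curve fitting and curve-class assignment.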
Each line names hits and unclear results; the compound was inactive in the other large screens; ! = not active in a repeat. The call rests on the fitted dose curve; in most records, active means well fitted curve in the direction sought with a large enough effect; inconclusive means small, poorly fitted or top-dose-only effect, or another doubt; inactive means no such curve, though single readings can be large; an effect the other way counts as inactive or inconclusive.

NS(=O)(=O)c1ccc(N2N=C(c3ccc(Br)cc3)CC2c2ccc(F)cc2)cc1 (centres undefined)	MCF10A rereplic 1.8µM, KB-3-1 cytotox inconclusive, KB-V1 MDR tox inconclusive, HT1080 IDH1KD tx 12µM, SW480 rereplic inconclusive, HT1080NT lethal 6.5µM
N#Cc1cnn(-c2nc(SCc3ccccc3)nc3sc4c(c23)CCCC4)c1N	KB-V1 MDR tox 21µM
COc1ccc(NC(=O)C2CCCCN2S(=O)(=O)c2ccc(F)cc2)cc1 (centres undefined)	HT1080 IDH1KD tx inconclusive
CCOC(=O)c1[nH]c(C)c(C(=O)Nc2cccc(Cl)c2C)c1C	MCF10A rereplic 8.2µM, KB-3-1 cytotox 5.8µM, KB-V1 MDR tox 6.5µM, HT1080 IDH1KD tx 7.9µM, SW480 rereplic 12µM, HT1080NT lethal 11µM
CCCCN(C)C1=CC2=CC(=C(C#N)C#N)CCC2CC1 (centres undefined)	KB-V1 MDR tox inconclusive
Cn1ccc2c(N3c4ccccc4CCc4ccccc43)cc3c(c21)C1CCC3C1 (centres undefined)	KB-3-1 cytotox inconclusive, HT1080 IDH1KD tx inconclusive, HT1080NT lethal inconclusive (no result: MCF10A rereplic, SW480 rereplic)
CC(Oc1ccccc1F)C(=O)/C=C/N(C)C (centres undefined)	KB-V1 MDR tox inconclusive
CCc1ccccc1NC(=O)c1ccc(Cn2cc([N+](=O)[O-])cn2)cc1	SW480 rereplic 1µM
CC(C)(C)c1ccc(-c2nc(-c3ccncc3)no2)cc1	MCF10A rereplic inconclusive, KB-3-1 cytotox inconclusive, KB-V1 MDR tox 16µM, HT1080 IDH1KD tx inconclusive
Cc1cc2ccccn2c1C(C[N+](=O)[O-])c1ccc(N(C)C)cc1 (centres undefined)	none
CC1C(=O)N(c2ccc(S(=O)(=O)N(C)C)cc2)C1(/C=C/c1ccccc1)C(=O)NC1CCCC1 (centres undefined)	KB-V1 MDR tox inconclusive
CC(Oc1cccc(Br)c1)C(=O)NNC(=O)c1ccccn1 (centres undefined)	KB-3-1 cytotox inconclusive, KB-V1 MDR tox inconclusive, HT1080 IDH1KD tx inconclusive, SW480 rereplic inconclusive, HT1080NT lethal inconclusive
CN(CC(=O)Nc1ccccc1C(F)(F)F)C(=O)c1cc2c(s1)CCCCC2	MCF10A rereplic inconclusive
CC(=O)c1c(C)[nH]c(C(=O)Nc2cccc(S(=O)(=O)N(C)c3ccccc3)c2)c1C	MCF10A rereplic 23µM, KB-3-1 cytotox inconclusive, KB-V1 MDR tox inconclusive, HT1080 IDH1KD tx inconclusive, SW480 rereplic 23µM, HT1080NT lethal inconclusive
O=C(c1ccc(CNS(=O)(=O)c2ccccc2)cc1)N1CCN(c2ccccn2)CC1	KB-V1 MDR tox inconclusive
COc1ccc(/C=C2\CCc3ccccc3C2=O)cc1O	MCF10A rereplic inconclusive, KB-3-1 cytotox 3.66µM, KB-V1 MDR tox 5.17µM, HT1080 IDH1KD tx 4.11µM, SW480 rereplic 0.517µM, HT1080NT lethal 2.31µM
O=C(N/N=C/c1cccnc1)c1cc(Br)ccc1O	none
Oc1ccc(-c2[nH]ncc2-c2cccc3cccnc23)c(O)c1	KB-V1 MDR tox inconclusive, HT1080 IDH1KD tx inconclusive, HT1080NT lethal inconclusive
O=C(/C=C/c1ccccc1)NCCS(=O)(=O)N1CCN(c2ccccc2F)CC1	KB-V1 MDR tox inconclusive
Cc1cc(=O)[nH]c(SCC(=O)c2ccc(C(C)C)cc2)n1	none
CC(C)C[C@H]1CN(CCCC[C@H]2CNC(=O)C(=O)N2Cc2ccccc2)C(=O)C(=O)N1Cc1ccccc1	KB-3-1 cytotox inconclusive, KB-V1 MDR tox inconclusive (no result: MCF10A rereplic, SW480 rereplic)
CC(C)(C)c1ccc(CN2C3=NCCCN3c3ccccc32)cc1	MCF10A rereplic inconclusive, KB-3-1 cytotox inconclusive, KB-V1 MDR tox inconclusive, HT1080 IDH1KD tx 23.1µM, SW480 rereplic inconclusive, HT1080NT lethal inconclusive
COc1ccc(CN(C(=O)c2ccc(-c3ccccc3)[nH]2)C(C(=O)NC(C)(C)C)c2ccncc2)cc1 (centres undefined)	KB-3-1 cytotox inconclusive, KB-V1 MDR tox 11.6µM, HT1080 IDH1KD tx 14.6µM, SW480 rereplic inconclusive
CC(=O)N/N=C/c1cc(C(C)(C)C)cc(/C=N/NC(C)=O)c1O	MCF10A rereplic 15µM, KB-V1 MDR tox inconclusive, HT1080 IDH1KD tx inconclusive, SW480 rereplic 3.3µM
Cc1cc2occ(CC(=O)NCc3cccs3)c2cc1C(C)C	KB-V1 MDR tox 20.6µM
CCc1noc(C)c1C(=O)Nc1nc2ccc(F)cc2s1	MCF10A rereplic inconclusive
CC(Sc1nnc(-c2ccccc2F)n1N)C(=O)NCC1CCCO1 (centres undefined)	none
CCOc1cc(/C=N/NC(=O)c2cccc([N+](=O)[O-])c2)ccc1OS(=O)(=O)c1ccccc1	KB-3-1 cytotox inconclusive, KB-V1 MDR tox 13µM, HT1080 IDH1KD tx inconclusive, HT1080NT lethal inconclusive
O=C(Nc1ccccc1)c1cc(C2CCCN(C(=O)OCc3ccccc3)C2)on1 (centres undefined)	HT1080NT lethal inconclusive (no result: MCF10A rereplic, SW480 rereplic)
COc1ccc(-c2n[nH]c3c2CN(C(=O)c2ccc(OC)c(OC)c2)CC3)cc1	MCF10A rereplic 20.6µM, KB-3-1 cytotox 7.31µM, KB-V1 MDR tox inconclusive, HT1080 IDH1KD tx 20.6µM, SW480 rereplic inconclusive
COCCn1c(N)c(C(=O)OCc2ccccc2)c2nc3ccccc3nc21	MCF10A rereplic inconclusive, SW480 rereplic inconclusive
CCCOc1c(Cl)cc(C(=O)Nc2ccc3c(c2)OCO3)cc1OCC	KB-3-1 cytotox inconclusive, KB-V1 MDR tox inconclusive, HT1080 IDH1KD tx 10µM, HT1080NT lethal inconclusive
COc1ccc(/C=C/C(=O)c2ccccc2O)cc1	SW480 rereplic 0.103µM
COc1ccc(NS(=O)(=O)c2cc(C)ccc2NC(=O)c2cc(C)oc2C)cc1	MCF10A rereplic 0.651µM, KB-3-1 cytotox 0.0411µM, KB-V1 MDR tox 0.259µM, HT1080 IDH1KD tx 0.92µM, SW480 rereplic 0.731µM, HT1080NT lethal 0.581µM
CCCCCCC(=O)Nc1ccc(C(=O)N/N=C/c2cccnc2)cc1	KB-3-1 cytotox inconclusive, HT1080 IDH1KD tx 8.2µM, HT1080NT lethal 23.1µM
COc1ccc(-c2csc(N(CCCN(C)C)C(=O)c3ccc(C(C)(C)C)cc3)n2)cc1	MCF10A rereplic inconclusive, KB-3-1 cytotox inconclusive, KB-V1 MDR tox inconclusive, HT1080 IDH1KD tx 16µM, SW480 rereplic inconclusive, HT1080NT lethal inconclusive
COn1c2c(c3c4nonc4ccc31)CCCC2	KB-V1 MDR tox 18µM, HT1080 IDH1KD tx inconclusive
Cc1ccc(NC(=O)Cn2nc(C)c([N+](=O)[O-])c2C)cc1C	none
Nc1nc(N)nc(-c2ccccc2O)n1	SW480 rereplic inconclusive
CC(C)=NNc1nc2sc3c(c2c(=O)[nH]1)CC(C)(C)OC3	MCF10A rereplic 12µM, SW480 rereplic inconclusive
O=C(OCc1cccc(Cl)c1)c1cc(S(=O)(=O)N2CCCCC2)ccc1N1CCOCC1	MCF10A rereplic inconclusive, KB-3-1 cytotox inconclusive, KB-V1 MDR tox inconclusive
Cc1nc(NC(=O)CSc2nc3cccnc3n2Cc2ccccc2)sc1C	MCF10A rereplic 23µM, KB-V1 MDR tox inconclusive
CCCCOc1ccc(NC2=NC3(CCCC3)N=C(N)N2)cc1	MCF10A rereplic inconclusive, KB-3-1 cytotox 7.3µM, HT1080 IDH1KD tx inconclusive, HT1080NT lethal inconclusive
O=C(Nc1ccccc1[N+](=O)[O-])c1cc(S(=O)(=O)N2CCOCC2)cs1	MCF10A rereplic 23µM, SW480 rereplic inconclusive (no result: KB-3-1 cytotox, KB-V1 MDR tox)
Cc1ccc(-n2c(N)c(S(=O)(=O)c3ccccc3)c3nc4ccccc4nc32)cc1	none
CC(=O)c1sc2c(c1OC(=O)c1ccc(Cl)cc1Cl)c(=O)n(-c1ccccc1)c(=S)n2-c1ccccc1	MCF10A rereplic inconclusive, KB-3-1 cytotox inconclusive, KB-V1 MDR tox inconclusive, HT1080 IDH1KD tx 2.6µM, HT1080NT lethal 1.5µM
CC(C)c1ccc(/C=N/NC(=O)c2cccc(Cl)c2)cc1	MCF10A rereplic 5.8µM, KB-3-1 cytotox 13µM, KB-V1 MDR tox 8.2µM, HT1080 IDH1KD tx 21µM, SW480 rereplic inconclusive, HT1080NT lethal 23µM
NC(CCc1ccccc1)c1csc(NC(=O)Nc2cccc(Cl)c2)n1 (centres undefined)	HT1080 IDH1KD tx inconclusive, HT1080NT lethal inconclusive (no result: MCF10A rereplic, SW480 rereplic)
